Compounds with a hit are over-represented: about 11% of the library has one in this group of screens.
HTT cytoprotect: cytoprotection in Huntington HTT-Q103 PC12 cell model; PC12 HTT-Q103 induced, cytoprotection, ATP luminescence, 40 h; Potency, µM (highest dose often 56.4 µM), inactives show cytoprotection (ATP increase), usual class: activators; 0.14% of 230,000 active; active = well fitted curve in the direction sought with a large enough effect; inconclusive = small, poorly fitted or top-dose-only effect, or another doubt; inactive = no such curve, though single readings can be large; an effect the other way counts as inactive or inconclusive; also: potency is read from the fitted curve at half-maximal effect; % of control where 0% means no effect; nearly all actives have a fitted effect of over 45% in size
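Readout: ATPlite luminescence (ATP level). Model: stable PC12, inducible Htt exon1 Q103-GFP. Inducer: tebufenozide, 100 nM final. Compounds: dose series. No G418 in medium.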
ALDH1A1 block: blocks purified human ALDH1A1 activity | Purified ALDH1A1, NADH fluorescence, propionaldehyde substrate | Potency, µM (titrated, usually from 75.3 µM), for inactives: at the top dose activity, negative = inhibition, most hits filed as inhibitors | 7.3% of 220,000 active | P00352;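 also: potency is read from the fitted curve at half-maximal effect; plate controls were no enzyme wells and a reference inhibitor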
PNC inhibitor: inhibitors of perinucleolar compartment assembly | activity change (PNC), negative = inhibition, % at 10 µM | 3.1% of 140,000 active | PC3M PTB-GFP, PNC prevalence imaging, 16 h; active compounds read low;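 active = readout at or below -70, meaning at least 70% loss of cells showing the perinucleolar compartment, a nuclear body marking cancer cells; inconclusive = readout between -30 and a set limit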;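 also: plate controls were DMSO wells for no effect and camptothecin positive control wells for full effect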
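Read-out is percentage of cells bearing a perinucleolar compartment, from automated 20x imaging of fixed, Hoechst-stained PC3M PTB-GFP cells. Cells were seeded 4 h, then exposed 16 h to compound (23 nl of library stock) in duplicate plates.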
HPGD inh: HPGD (human) dehydrogenase inhibition | P15428 | purified HPGD, NADH fluorescence kinetic, PGE2 substrate | Potency, µM, for inactives: at the top dose activity change, negative = inhibition, hits mostly inhibitors | 4.3% of 150,000 active; also: potency is read from the fitted curve at half-maximal effect; % is scaled to controls: 0 for no effect and ±100 for the full control effect
Target sequence (P15428 whole entry, looked up): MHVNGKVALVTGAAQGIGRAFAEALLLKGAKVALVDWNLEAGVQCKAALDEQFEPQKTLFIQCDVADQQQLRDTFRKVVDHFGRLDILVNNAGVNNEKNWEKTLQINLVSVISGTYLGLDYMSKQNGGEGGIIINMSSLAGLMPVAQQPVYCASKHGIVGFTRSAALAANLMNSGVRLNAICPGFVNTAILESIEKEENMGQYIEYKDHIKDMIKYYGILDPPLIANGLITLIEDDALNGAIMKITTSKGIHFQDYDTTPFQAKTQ
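NADH formation kinetics: reaction with 30 uM PGE2 and 1 mM NAD+ (final), 20 nM enzyme, Tris-HCl pH 8 with Tween 20, after 15 min compound preincubation at room temperature. Fluorescence change, last versus first of five reads.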
HttQ103 aggreg: inhibitors of mutant huntingtin aggregate formation in PC12 cells. PC12 HttQ103-GFP aggregates, Acumen cytometry, 40 h. Potency, µM (top dose mostly 46.1 µM), for inactives: at the top dose activity change, negative = inhibition, usual class: inhibitors. 1.1% of 220,000 active; active = well fitted curve in the direction sought with a large enough effect; inconclusive = small, poorly fitted or top-dose-only effect, or another doubt; inactive = no such curve, though single readings can be large; an effect the other way counts as inactive or inconclusive; also: potency is read from the fitted curve at half-maximal effect; % is scaled to controls: 0 for no effect and ±100 for the full control effect; nearly all actives have a fitted effect of over 60% in size
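Aggregate formation scored by laser-scanning cytometer (488 excitation, 500–530 emission) in lysed PC12 cells expressing Q103-GFP after 100 nM tebufenozide induction; library tested in dose series, with ATPLite reagent added in the multiplex.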
RGS12 GoLoco inh: RGS12 GoLoco-Gai1 interaction inhibition; Gai1:RGS12 GoLoco peptide FP, rhodamine, 10 min; Potency, µM (highest dose often 61.6 µM), inactives show top-dose activity, negative = inhibition, most hits filed as inhibitors; P63096; 0.44% of 230,000 active; active = well fitted inhibition curve with a large enough effect, not every such curve was filed as active; inactive = no such curve, though single readings can be large or run the other way; also: potency is read from the fitted curve at half-maximal effect; % is scaled to controls: 0 for no effect and ±100 for the full control effect; nearly all actives have a fitted effect of over 30% in size
Target sequence (P63096 whole entry, looked up): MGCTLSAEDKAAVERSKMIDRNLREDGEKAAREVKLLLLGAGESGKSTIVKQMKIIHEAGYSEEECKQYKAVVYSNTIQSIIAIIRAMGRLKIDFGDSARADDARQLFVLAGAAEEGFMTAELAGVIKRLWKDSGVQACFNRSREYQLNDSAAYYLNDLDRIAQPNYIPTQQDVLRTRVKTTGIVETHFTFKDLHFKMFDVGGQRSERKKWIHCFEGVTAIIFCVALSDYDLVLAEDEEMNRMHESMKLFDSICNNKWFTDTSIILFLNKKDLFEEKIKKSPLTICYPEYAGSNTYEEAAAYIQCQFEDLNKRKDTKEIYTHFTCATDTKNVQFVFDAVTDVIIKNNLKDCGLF
An asterisk follows results filed as active; ? = inconclusive; nt = no result given; ! = not confirmed by another sample; [ ] = another dose, or the depositor's remark. Unless noted, calls follow the shape of the dose curve; as a rule, active = well fitted inhibition curve with a large enough effect (not every such curve was filed as active); inconclusive = small, poorly fitted or top-dose-only effect, or another doubt; inactive = no such curve, though single readings can be large or run the other way.

SMILES | HTT cytoprotect | ALDH1A1 block | PNC inhibitor | HPGD inh | HttQ103 aggreg | RGS12 GoLoco inh
CCN(CC)C(=O)c1c(C)[nH]c(=S)c(C#N)c1-c1ccco1 | -20.0% | 7.08µM* | nt | nt | -0.5% | 10.6%
COc1cccc(N2C(=O)NC(=O)/C(=C/c3ccc4c(c3)Cc3ccccc3-4)C2=O)c1 | -22.4% | ? | nt | nt | 12.7% | 15.6%
CC(=NCCCN1CCOCC1)c1c(O)n(-c2ccccc2C)c(=O)[nH]c1=O | -3.1%[10 µM] | 14.1µM* | 28.8 | -7.9% | 4.1% | 4.4%
CC1=C(O)C(=O)C=C2C1=CC=C1[C@]2(C)CC[C@@]2(C)C3C[C@](C)(C(=O)O)CC[C@@]3(C)CC[C@@]12C (some centres undefined) | nt | -5.8% | nt | 2µM* | nt | -30.2%
CCN1C(=O)NC(=O)/C(=C/c2cc(C)n(-c3sc(C)c(C)c3C#N)c2C)C1=O | -16.0%[10 µM] | 0.199µM* | ? | 8.91µM* | 4.0% | 75.1%
C=CCN1C(=O)NC(=O)/C(=C/c2cc3c4c(c2)CCCN4CCC3)C1=O | nt | 0.891µM* | ? | 14.1µM* | -25.9% | 205.2%
Cc1ccc(-n2nc(C)c3c2NC(=O)CSC3c2ccc3c(c2)OCO3)cc1 (centres undefined) | -36.1% | ? | 48.3 | 17.8µM* | ? | -4.8%
C=CCn1c(O)c(C(C)=Nc2ccc(N(C)C)cc2)c(=O)[nH]c1=O | -18.9% | -5.7% | -90.7* | -7.4% | 16.3% | -0.4%
CN1C(=O)C(=Cc2c(OCc3cnc(Cl)s3)ccc3ccccc23)C(=O)N(C)C1=O | -37.5% | 2.24µM* | nt | nt | 15.0%[9.22 µM] | 116.8%
Cc1nc2cc(C(=O)N3CCC4(CC3)OCCO4)ccc2n1-c1cccc(F)c1 | -18.4% | 25.1µM* | -11.8 | 2.82µM* | 15.0%[9.22 µM] | 10.4%
CC1CN=C(Nc2ccc(F)c(Cl)c2)S1 (centres undefined) | -5.8%[10 µM] | nt | nt | nt | 1.7%[9.22 µM] | -4.6%
c1ccc([Se]c2c(-c3ccccc3)[se]c3ccccc23)cc1 | -43.4% | 9.1% | nt | -4.1% | nt | -1.1%
O=c1ccc2cc(OC3OC(CO)C(O)C(O)C3O)c(O)cc2o1 (centres undefined) | -7.9%[1.9 µM] | ? | nt | ? | nt | -20.8%
O=C(Nc1cccc(OC(=O)N2CCOCC2)c1)N1CCOCC1 | -2.8% | 6.3% | ? | -4.6% | -11.6% | 3.8%
CNc1ccc2oc(C[C@H]3O[C@]4(CC[C@H]3C)O[C@H]([C@H](C)C(=O)c3ccc[nH]3)[C@H](C)C[C@H]4C)nc2c1C(=O)O | -57.6% | ? | nt | ? | nt | 4.2%
Cl.Cl.Cl.Cl.Cl.Cl.N.N.N.N.NNNNN.NNNNN.O.O.[Ru].[Ru].[Ru] | -11.7% | -1.2% | nt | -12.0% | nt | -4.1%
Cc1nn(C2CCOC(C)(C)C2)c2c1C(c1ccc(OC(C)C)cc1)SCC(=O)N2 (centres undefined) | -18.2% | ? | -7.2 | -10.1% | 9.2% | 1.5%
Nc1ccc2cc(Br)ccc2c1 | -14.6% | 17.8µM* | nt | nt | -25.0% | -6.5%
O=C(c1ccc2nc(-c3ccco3)c(-c3ccco3)nc2c1)N1CCC2(CC1)OCCO2 | -5.4%[10 µM] | ? | 6.7 | ? | 9.5% | -13.5%
COc1ccc(C(C)=O)cc1CC(C(=O)c1ccccc1)N(C)C (centres undefined) | 18.9%[10 µM] | 0.2% | -94.0* | -8.7% | 2.6% | 7.4%
CCC(=NCCc1c[nH]c2ccccc12)c1c(O)n(-c2ccc(C)cc2)c(=O)[nH]c1=O | -22.8%[10 µM] | ? | -5.6 | -10.0% | ? | -8.0%
Oc1ccc2c3c1O[C@H]1c4c(c5ccccc5n4Cc4ccccc4)C[C@@]4(O)C(C2)N(CC2CC2)CC[C@]314 | -155.9% | 5.0% | nt | nt | nt | 7.5%
C=CCN1CC[C@]23c4c5ccc(O)c4O[C@@H]2C(=O)CC[C@@]3(O)[C@H]1C5 | -3.9%[1.9 µM] | nt | nt | nt | nt | nt
C[C@H](c1ccccc1)N1CCN([C@@H](C)c2ccccc2)CC1 | 4.9%[10 µM] | -2.9%[13.5 µM] | nt | -3.0% | nt | 1.9%[14.2 µM]
C=C(C)C#N | -1.0% | -8.0% | nt | -4.5% | nt | 5.9%
SMILES | HTT cytoprotect | ALDH1A1 block | PNC inhibitor | HPGD inh | HttQ103 aggreg | RGS12 GoLoco inh
Cc1oc2ccc(OC(=O)N3CCOCC3)cc2c1C(=O)OC(C)C | -7.2% | 3.98µM* | 1.5 | -9.2% | 0.9% | 7.5%
CCC(=Nc1ccc(OC)cc1OC)c1c(O)n(C)c(=O)n(C)c1=O | -23.8%[0.074 µM] | ? | 0.1 | 35.5µM* | ? | -1.4%
C(=NCCN1CCOCC1)=NC1CCCCC1 | -0.3%[10 µM] | 7.1%[13.5 µM] | nt | -4.5% | nt | -3.1%[14.2 µM]
C[C@@H]1Cc2c(Cl)cc(C(=O)N[C@@H](Cc3ccccc3)C(=O)O)c(O)c2C(=O)O1 | -206.0% | ? | nt | ? | nt | -16.4%
O=C(NCc1ccc(C(=O)N2CCC3(CC2)OCCO3)cc1)c1ccc2c(c1)OCO2 | -11.0%[0.074 µM] | 7.6% | 6.9 | -18.3% | 17.1% | -1.8%
CC(C)=CCCC(C)C1CC[C@@]2(C)C3=C(CC[C@@]12C)C1(C)CCC(O)C(C)(C)C1CC3 (some centres undefined) | nt | 28.2µM* | nt | -8.9% | nt | -0.7%
CCCCC/C=C\C/C=C\C/C=C\C/C=C\CCCC(=O)O | ? | 7.94µM*! | nt | 15.8µM*! | nt | 3.8%
C[C@@]12CC[C@H]3[C@@H](CC[C@@H]4C[C@H](O)CC[C@]43C)[C@H]1CC[C@H]2O | -16.0%[1.9 µM] | nt | nt | nt | nt | nt
O=C1NC(=O)N(c2ccccc2F)C(=O)/C1=C/c1ccc(Sc2nc3ccccc3[nH]2)o1 | 17.8%[10 µM] | 10µM* | -23.6 | 3.55µM* | -2.8% | -179.9%
Clc1ccc(N2CCNCC2)nn1 | -26.6% | -11.8% | nt | nt | 23.2% | -6.5%
CC(=O)Nc1ccc([As](=O)(O)c2ccc([N+](=O)[O-])cc2)cc1 | -2.8%[10 µM] | nt | nt | nt | -7.3%[9.22 µM] | 1.3%
O=C(O)c1ccccc1-c1c2cc(Br)c(=O)cc-2oc2[c]([Hg])c(O)c(Br)cc12 | -322.8% | 4.47µM* | nt | 2.24µM* | 5.01µM* | 1.12µM*
COc1ccc(CC(=O)NC(=S)NNC(=O)COc2c(C)cccc2C)cc1 | nt | ? | 46.8 | -16.1% | -3.1% | 3.2%
CC(=O)OC(C)(C)/C=C/C(=O)[C@](C)(O)[C@H]1[C@H](O)C[C@@]2(C)[C@@H]3CC=C4[C@H](C[C@H](O)C(=O)C4(C)C)[C@]3(C)C(=O)C[C@]12C | nt | 1.2% | -114.6* | -10.6% | ? | 11.5%
Cc1cccc(N2C(=O)NC(=O)/C(=C/c3ccc(-c4ccc(C(=O)O)c(Cl)c4)o3)C2=O)c1 | -36.5% | 3.8% | nt | nt | -25.5% | 3.7%
N[C@H](Cc1ccc(N(CCCl)CCCl)cc1)C(=O)O | -32.5%[1.9 µM] | nt | nt | nt | nt | nt
Cc1cc(Br)ccc1N1C(=O)CC(=O)NC1=O | -3.3%[10 µM] | -1.3% | -12.5 | -4.0% | -22.9% | 12.1%

Screening results deposited in PubChem BioAssay by National Center for Advancing Translational Sciences (NCATS).
